Reference: PubChem BioAssay (NCATS)
Several values for one entry are separate records, joined by “and”; a condition that tells them apart may be missing. Equal values may be shown once. Results filed as inconclusive are left out. Activity calls are given as the source filed them. Calls follow the shape of the dose curve; as a rule, active = well fitted curve in the direction sought with a large enough effect; inconclusive = small, poorly fitted or top-dose-only effect, or another doubt; inactive = no such curve, though single readings can be large; an effect the other way counts as inactive or inconclusive.

Experiments:
[1] = NS1 protein of Zika virus - qHTS assay to identify small molecule inhibitors in human HEK 293 cells (AID 1347053); also: nearly all actives have a fitted effect of over 55% in size
Procedure, shortened: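 HEK 293 cells, seeded 20 h at 37 C, were pretreated with compound 1 h, then infected with ZIKV MR766 (MOI = 0.5) for 24 h. NS1 was read by TR-FRET with two anti-NS1 antibodies, normalized to uninfected and infected wells.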

[2] = qHTS of pediatric cancer cell lines to identify multiple opportunities for drug repurposing: Primary screen for A673 cells (AID 1347092); also: nearly all actives have a fitted effect of over 45% in size
Procedure, shortened: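 48 h compound exposure, A673, 500-1,000 cells/well, 37 degrees C/5% CO2. MIPE: 11-point, 0.78 nM-46 µM; NPC: 8-point, 0.59 nM-46 µM (final). Readout CellTiter-Glo luminescence after 15 min RT.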

[3] = qHTS of pediatric cancer cell lines to identify multiple opportunities for drug repurposing: Primary screen for SK-N-MC cells (AID 1347093)
Procedure, shortened: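 Metabolically active cells were quantified by ATP-dependent luminescence (CellTiter-Glo, 15 min at room temperature) following 48 h treatment. Cells had been plated at 500-1,000 per well and settled for 5 h beforehand.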

[4] = qHTS of pediatric cancer cell lines to identify multiple opportunities for drug repurposing: Primary screen for BT-37 cells (AID 1347094)
Procedure, shortened: (§1)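 ATP-based luminescence (CellTiter-Glo) quantifies viability after a 48-hour exposure. Compounds are dosed across 8 or 11 final concentrations; DMSO and 2.3 µM bortezomib serve as controls.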

[5] = qHTS of pediatric cancer cell lines to identify multiple opportunities for drug repurposing: Primary screen for NB-EBc1 cells (AID 1347095)
Procedure, shortened: as §1

[6] = qHTS of pediatric cancer cell lines to identify multiple opportunities for drug repurposing: Primary screen for U-2 OS cells (AID 1347096); also: nearly all actives have a fitted effect of over 50% in size
Procedure, shortened: (§2)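 Cells (500-1,000/well) rested 5 h, then received compounds for 48 h; metabolically active cells were measured by CellTiter-Glo luminescence. Final concentrations spanned up to 46 µM (MIPE, 11-point) or 0.59 nM-46 µM (NPC, 8-point) in primary screens, 11-point in follow-ups.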

[7] = qHTS of pediatric cancer cell lines to identify multiple opportunities for drug repurposing: Primary screen for Saos-2 cells (AID 1347097); also: nearly all actives have a fitted effect of over 40% in size
Procedure, shortened: as §1

[8] = qHTS of pediatric cancer cell lines to identify multiple opportunities for drug repurposing: Primary screen for SK-N-SH cells (AID 1347098); also: nearly all actives have a fitted effect of over 65% in size
Procedure, shortened: as §2

[9] = qHTS of pediatric cancer cell lines to identify multiple opportunities for drug repurposing: Primary screen for NB1643 cells (AID 1347099); also: nearly all actives have a fitted effect of over 50% in size
Procedure, shortened: as §1

[10] = qHTS of pediatric cancer cell lines to identify multiple opportunities for drug repurposing: Primary screen for LAN-5 cells (AID 1347100)
Procedure, shortened: as §2

[11] = qHTS of pediatric cancer cell lines to identify multiple opportunities for drug repurposing: Primary screen for DAOY cells (AID 1347090); also: nearly all actives have a fitted effect of over 55% in size
Procedure, shortened: (§3)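 Cell viability, CellTiter-Glo luminescence; 500-1,000 cells/well, 8- or 11-point titration, 48 h compound exposure at 37 degrees C, 5% CO2. Controls: DMSO neutral, bortezomib 2.3 µM final as positive.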

[12] = qHTS of pediatric cancer cell lines to identify multiple opportunities for drug repurposing: Primary screen for Rh18 cells (AID 1347102); also: nearly all actives have a fitted effect of over 65% in size
Procedure, shortened: as §2

[13] = qHTS of pediatric cancer cell lines to identify multiple opportunities for drug repurposing: Primary screen for OHS-50 cells (AID 1347103); also: nearly all actives have a fitted effect of over 40% in size
Procedure, shortened: as §2

[14] = qHTS of pediatric cancer cell lines to identify multiple opportunities for drug repurposing: Primary screen for RD cells (AID 1347104); also: nearly all actives have a fitted effect of over 55% in size
Procedure, shortened: as §1

[15] = qHTS of pediatric cancer cell lines to identify multiple opportunities for drug repurposing: Primary screen for MG 63 (6-TG R) cells (AID 1347105); also: nearly all actives have a fitted effect of over 50% in size
Procedure, shortened: as §1

[16] = qHTS of pediatric cancer cell lines to identify multiple opportunities for drug repurposing: Primary screen for TC32 cells (AID 1347089); also: nearly all actives have a fitted effect of over 60% in size
Procedure, shortened: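 In the primary qHTS, MIPE compounds were tested at 11 concentrations (0.78 nM to 46 µM) and NPC compounds at 8 (0.59 nM to 46 µM) on TC32 cells for 48 h. CellTiter-Glo luminescence gave viability.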

[17] = qHTS of pediatric cancer cell lines to identify multiple opportunities for drug repurposing: Primary screen for SJ-GBM2 cells (AID 1347091)
Procedure, shortened: as §3

[18] = qHTS of pediatric cancer cell lines to identify multiple opportunities for drug repurposing: Primary screen for BT-12 cells (AID 1347101); also: nearly all actives have a fitted effect of over 25% in size
Procedure, shortened: as §2

Measured: Potency
Potency is read from the fitted curve at half-maximal effect.

COc1ccc(-c2cc(=O)c3c(O)cc(O)cc3o2)cc1O
inactive: [1] | [6]
active: [2] 4.69 µM | [3] 2.64 µM | [4] 21.7 µM | [5] 11.8 µM | [7] 18.7 µM | [8] 24.1 µM | [9] 4.69 µM | [10] 7.43 µM

CC(C)(C)NC(=O)Nc1cccc(Nc2ncc(F)c(NC(C)(C)CO)n2)c1
inactive: [1] | [11] | [4] | [6] | [7] | [12] | [13] | [14] | [15]
active: [3] 3.32 µM

O=C(O)c1c(Cl)c(Cl)c(Cl)c(Cl)c1-c1c2cc(I)c(=O)c(I)c-2oc2c(I)c(O)c(I)cc12
inactive: [1]
active: [8] 24.1 µM | [13] 7.69 µM

CC(=O)N(C)C1(c2ccccc2)CCN(CCC[C@]2(c3ccc(Cl)c(Cl)c3)CCCN(C(=O)c3ccccc3)C2)CC1
active: [1] 26.4 µM | [3] 20.9 µM | [4] 30.6 µM | [7] 33.2 µM | [9] 23.5 µM | [10] 23.5 µM | [13] 24.3 µM | [14] 18.7 µM

CN1[C@@H]2CCC[C@@H]1CC(NC(=O)c1nn(C)c3ccccc13)C2 (stereo not given in full)
not listed: [1] | [5] | [8] | [9] | [18]
inactive: all other assays above

O=C(CCCCCCC(=O)Nc1ccccc1)NO
active: [16] 6.64 µM and 14.7 µM | [11] 4.22 µM and 5.9 µM | [3] 1.48 µM | [4] 5.5 µM and 7.69 µM | [5] 1 nM and 1.48 µM | [6] 3.35 µM and 4.69 µM | [7] 4.73 µM and 5.9 µM | [8] 2.73 µM and 7.64 µM | [9] 944 nM and 1.32 µM | [10] 1 nM and 1.32 µM | [18] 6.92 µM and 17.2 µM | [12] 2.99 µM and 4.18 µM | [13] 2.19 µM and 2.73 µM | [14] 5.31 µM and 6.62 µM | [15] 3.35 µM and 3.72 µM

CCNc1cc(NC2CCC(O)CC2)nc(Nc2ccc3c(ccn3Cc3ccccc3)c2)n1 (stereo not given)
inactive: [16] | [6] | [15]
active: [17] 29.6 µM | [2] 29.6 µM

COCCCCC(=NOCCN)c1ccc(C(F)(F)F)cc1
inactive: [16] | [17] | [4] | [5] | [6] | [9] | [12]
active: [2] 23.5 µM | [3] 10.5 µM | [8] 24.1 µM | [14] 33.2 µM

COc1cc2c(cc1OC)CN(CCc1ccc(NC(=O)c3cc(OC)c(OC)cc3NC(=O)c3cnc4ccccc4c3)cc1)CC2
inactive: [16] | [11] | [17] | [5] | [6] | [18] | [12] | [15]
active: [3] 10.5 µM | [8] 19.2 µM | [9] 14.8 µM

CC=CC(=O)N(CC)c1ccccc1C
active: [4] 30.6 µM | [5] 14.8 µM
inactive: [16] | [11] | [3] | [6] | [7] | [12] | [13] | [15]

NC(=O)c1cnc(-c2ccc(C3(N)CCC3)cc2)c(-c2ccccc2)c1
inactive: [16] | [11] | [4] | [5] | [6] | [12]
active: [3] 1.48 µM | [13] 2.73 µM

CC(C)OC(=O)CCCC=CC[C@@H]1[C@H](C=C[C@@H](O)COc2cccc(C(F)(F)F)c2)[C@H](O)C[C@@H]1O
active: [17] 23.5 µM | [5] 23.5 µM | [7] 14.8 µM | [9] 23.5 µM | [18] 19.3 µM | [13] 24.3 µM | [14] 33.2 µM
inactive: [16] | [2] | [6] | [10]

CO[C@H]1C[C@@H]2CC[C@@H](C)[C@@](O)(O2)C(=O)C(=O)N2CCCC[C@@H]2C(=O)O[C@H]([C@@H](C)C[C@@H]2CC[C@H](O)[C@H](OC)C2)CC(=O)[C@H](C)C=C(C)[C@@H](O)[C@@H](OC)C(=O)[C@H](C)C[C@H](C)C=CC=CC=C1C
inactive: [16] | [11] | [6] | [7] | [8] | [14] | [15]
active: [18] 9.68 µM

COc1cc(N2CCC(N3CCN(C)CC3)CC2)ccc1Nc1ncc(Cl)c(Nc2ccccc2S(=O)(=O)C(C)C)n1
inactive: [16] | [11] | [4] | [6]
active: [3] 0.001 µM | [8] 4.82 µM

CC(=O)O[C@]1(C(C)=O)CC[C@@H]2[C@@H]3C[C@H](C)C4=CC(=O)CC[C@]4(C)[C@H]3CC[C@@]21C
inactive: [16] | [17] | [4] | [5] | [6]
active: [2] 18.7 µM | [3] 18.7 µM | [8] 24.1 µM | [9] 20.9 µM | [13] 24.3 µM

Nc1ncnc2ccccc12
active: [11] 18.7 µM
not listed: [1] | [2] | [3] | [8] | [9] | [10] | [15]
inactive: all other assays above
